This assay deals with Trichoderma virens ATCC 9645. The assay is described as follows: growth yield (OD600) relative to untreated control; higher = less growth inhibition. Conditions: compound concentration: 100 uM. An outline of the steps:
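For each 96-well plate, 100 μl aliquots were prepared with Trichoderma virens ATCC 9645 spores suspended at 15,000 spores ml^−1 in potato dextrose broth. The spores had been harvested from potato dextrose agar plates after 7 days. Library compounds were present at 100 μM final, some wells also receiving a biocide at 200 ng ml^−1, and plates were grown at 30 °C with OD600 read on a BioTek EL800 at 40 h and 72 h. Reported growth, relative to the control lacking both agents, is the mean of duplicate screens.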

SMILES strings stand for the structures. Where a name gives a salt, the structure may show the parent alone. ± gives the standard error. Out of some 1,300 compounds screened, about 75 (6%) showed an effect of 50% or more. This excerpt belongs to a sample that is enriched for strong results.

With `CC(=O)N1CCN(c2ccc(OCC3COC(Cn4ccnc4)(c4ccc(Cl)cc4Cl)O3)cc2)CC1` (stereo unspecified) [Ketoconazole], the growth yield (40 h) is 2.22 ± 1.3% and the growth yield (72 h) was found to be 1.68 ± 0.84%.

In the case of `NS(=O)(=O)c1cc2c(cc1C(F)(F)F)NCNS2(=O)=O` [Hydroflumethiazide], the growth yield is 102 ± 2.4% (40 h) and 100 ± 3.1% (72 h).

Regarding `CC(=O)OC[C@H]1O[C@@H]([S-])[C@H](OC(C)=O)[C@@H](OC(C)=O)[C@@H]1OC(C)=O.CCP(CC)CC.[Au+]` [Auranofin], the growth yield is, setting by setting: (40 h) 25.6 ± 2.1%; (72 h) 33 ± 2%.

`CC(COc1ccccc1)NC(C)C(O)c1ccc(O)cc1` (stereo not drawn) [Isoxsuprine hydrochloride]: the growth yield reads like this: (40 h) 101 ± 1.1%; (72 h) 98.6 ± 2.3%.

Regarding `CCOC(=O)O[C@]1(C(=O)COC(=O)CC)CC[C@H]2[C@@H]3CCC4=CC(=O)C=C[C@]4(C)[C@H]3[C@@H](O)C[C@@]21C` [Prednicarbate], the growth yield (40 h) came to 118 ± 3% and the growth yield (72 h) is 114 ± 2.8%.

Consider `Nc1nc(=O)c2nc(CNc3ccc(C(=O)N[C@@H](CCC(=O)O)C(=O)O)cc3)cnc2[nH]1` [Folic acid], for which the growth yield runs as follows: (40 h) 102 ± 1.4%; (72 h) 104.7 ± 0.42%.

For `CCCCOc1ccc(CC(=O)NO)cc1` [Bufexamac], the growth yield (40 h) worked out at 94.2 ± 1.1% and the growth yield (72 h) was found to be 88.1 ± 2.9%.

Regarding `CN1CCN(CCCN2c3ccccc3Sc3ccc(S(=O)(=O)N(C)C)cc32)CC1` [Thioproperazine dimesylate], the growth yield came out at 64.5 ± 11% (40 h) and 90.7 ± 4.1% (72 h).

`CCC(C)(C)C(=O)O[C@H]1C[C@@H](C)C=C2C=C[C@H](C)[C@H](CC[C@@H]3C[C@@H](O)CC(=O)O3)[C@H]21` [Simvastatin]: the growth yield by setting is: (40 h) 103 ± 1.3%; (72 h) 96.2 ± 4.5%.

With `CC(C)n1c(/C=C/C(O)CC(O)CC(=O)O)c(-c2ccc(F)cc2)c2ccccc21` (stereo unspecified) [Fluvastatin sodium salt], the growth yield runs as follows: (40 h) 1.91 ± 1.3%; (72 h) 1.78 ± 0.94%.

In the case of `N[C@@H](C(=O)N[C@@H]1C(=O)N2C(C(=O)O)=C(Cl)CS[C@H]12)c1ccccc1` [Cefaclor hydrate], the growth yield is, setting by setting: (40 h) 96.1 ± 4.6%; (72 h) 96.9 ± 4.2%.

As for `Nc1nc2n[nH]nc2c(=O)[nH]1` [Azaguanine-8], the growth yield (40 h) was 3.49 ± 0.95% and the growth yield (72 h) was found to be 2.62 ± 0.1%.

As for `CCOC(=O)c1ccc(OC(=O)CCCCCNC(=N)N)cc1` [Gabexate mesilate], the growth yield reads like this: (40 h) 76.6 ± 4.5%; (72 h) 76 ± 3.7%.

For the molecule `COc1cc2nc(N(C)CCCNC(=O)C3CCCO3)nc(N)c2cc1OC` (stereo unspecified) [Alfuzosin hydrochloride], the growth yield turned out to be 104.7 ± 0.79% (40 h) and 105 ± 3.6% (72 h).

With `O=C1CN(/N=C/c2ccc(-c3ccc([N+](=O)[O-])cc3)o2)C(=O)N1` [Dantrolene sodium salt], the growth yield turned out to be 93.4 ± 2.2% (40 h) and 99.7 ± 1.4% (72 h).

For `COc1ccc2[nH]cc(CCNC(C)=O)c2c1` [Melatonin], the growth yield reads like this: (40 h) 101%; (72 h) 97.3%.

On to `CO[C@@]1(NC(=O)Cc2cccs2)C(=O)N2C(C(=O)O)=C(COC(N)=O)CS[C@@H]21` [Cefoxitin sodium salt], for which the growth yield by setting is: (40 h) 94.4 ± 3.5%; (72 h) 94.8 ± 1.9%.

`CCN(CC)CCOC(=O)C1(c2ccc([N+](=O)[O-])cc2)CCCC1` [Nitrocaramiphen hydrochloride]: the growth yield is, setting by setting: (40 h) 101%; (72 h) 103.3 ± 0.52%.

As for `Clc1ccc2c(c1)CCc1cccnc1C2=C1CCNCC1` [Desloratadine], the growth yield came out at 106 ± 6.8% (40 h) and 105 ± 4.8% (72 h).

Regarding `CN(C)C(=N)NC(=N)N` [Metformin hydrochloride], the growth yield came to 105 ± 7.2% (40 h) and 103 ± 5.3% (72 h).

Consider `C[C@@H]1CCC[C@H](C)N1NC(=O)c1ccc(Cl)c(S(N)(=O)=O)c1` [Clopamide], for which the growth yield (40 h) came to 99.6 ± 1.8% and the growth yield (72 h) is 103 ± 3%.

`CCCCNc1ccc(C(=O)OCCN(C)C)cc1` returned a growth yield (40 h) of 99.752 ± 2.2e-14% and a growth yield (72 h) of 102 ± 3.4%.

For the molecule `Clc1cc(Cl)c(OCC#CI)cc1Cl` [Haloprogin], the growth yield runs as follows: (40 h) 6.04 ± 1.6%; (72 h) 5.14 ± 0.73%.

For the molecule `CO[C@H]1/C=C/O[C@@]2(C)Oc3c(C)c(O)c4c(O)c(c(/C=N/N5CCN(C6CCCC6)CC5)c(O)c4c3C2=O)NC(=O)/C(C)=C\C=C\[C@H](C)[C@H](O)[C@@H](C)[C@@H](O)[C@@H](C)[C@H](OC(C)=O)[C@@H]1C` [Rifapentine], the growth yield turned out to be 84.5% (40 h) and 94% (72 h).

As for `C[C@@H](c1ncncc1F)[C@](O)(Cn1cncn1)c1ccc(F)cc1F` [Voriconazole], the growth yield worked out at 3.02 ± 1.4% (40 h) and 2.41 ± 0.94% (72 h).

As to `COc1cc([S+](C)[O-])ccc1-c1nc2cccnc2[nH]1` (stereo unspecified) [Sulmazole], the growth yield is, setting by setting: (40 h) 99.4 ± 2.2%; (72 h) 98 ± 1.7%.

`CCN(CC)CCN[C@@H](C(=O)OCCC(C)C)c1ccccc1` [Camylofine chlorhydrate]: the growth yield runs as follows: (40 h) 104 ± 1.8%; (72 h) 102 ± 1.5%.

`OCCN1CCN(CC/C=C2/c3ccccc3Sc3ccc(Cl)cc32)CC1` [Zuclopenthixol dihydrochloride]: the growth yield came to 15.1 ± 1.8% (40 h) and 60.4 ± 5.7% (72 h).

With `COc1cc(C(=O)NCc2ccc(OCCN(C)C)cc2)cc(OC)c1OC` [Trimethobenzamide hydrochloride], the growth yield reads like this: (40 h) 103 ± 2.4%; (72 h) 97.75 ± 0.21%.

`NCCNCCNCCNCCN` [Tetraethylenepentamine pentahydrochloride] had a growth yield (40 h) of 103 ± 2.5% and a growth yield (72 h) of 99.8 ± 2.9%.

On to `C=C(NC(=O)C(=C)NC(=O)c1csc(C2=N[C@@H]3c4csc(n4)[C@H]4NC(=O)c5csc(n5)[C@H]([C@](C)(O)[C@@H](C)O)NC(=O)[C@H]5CSC(=N5)/C(=C/C)NC(=O)[C@H]([C@@H](C)O)NC(=O)c5csc(n5)[C@]3(CC2)NC(=O)[C@H](C)NC(=O)C(=C)NC(=O)[C@H](C)NC(=O)[C@H]([C@@H](C)CC)N[C@@H]2C=Cc3c([C@H](C)O)cc(nc3[C@H]2O)C(=O)O[C@@H]4C)n1)C(N)=O` [Thiostrepton], for which the growth yield reads like this: (40 h) 96.6 ± 2.9%; (72 h) 99 ± 2.1%.

Turning to `Cc1ncc(CO)c(CO)c1O` [Pyridoxine hydrochloride], the growth yield stood at 101.5 ± 0.16% (40 h) and 103.3 ± 0.52% (72 h).

`Cc1cc(=O)oc2cc(O)ccc12` [Hymecromone]: the growth yield is, setting by setting: (40 h) 101 ± 0.32%; (72 h) 97.01 ± 0.94%.

The values are drawn from the supplement of paper PMC8007513.
